About 83,000 compounds went through this panel and 20% of them were active in at least one assay; those are over-represented in the sample as a whole.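 Growth was measured after 48 h exposure to one concentration of compound in 96-well plates. Values under 10 count as active.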 Values without a mark were called inactive. Activity calls are given as the source filed them.
Columns and labels:
Assay in all cases: NCI-60 one-dose screen, 48 h (100 = growth as untreated, 0 = no growth, -100 = all killed)
Details in all cases: 10 µM
SR leukemia = tested on: SR leukemia
RPMI-8226 leukemia = tested on: RPMI-8226 leukemia
OVCAR-8 ovarian = tested on: OVCAR-8 ovarian
OVCAR-5 ovarian = tested on: OVCAR-5 ovarian
OVCAR-4 ovarian = tested on: OVCAR-4 ovarian
SK-OV-3 ovarian = tested on: SK-OV-3 ovarian
IGROV1 ovarian = tested on: IGROV1 ovarian
HS 578T breast = tested on: HS 578T breast
NCI/ADR-RES ovarian = tested on: NCI/ADR-RES ovarian
T-47D breast = tested on: T-47D breast
BT-549 breast = tested on: BT-549 breast
MDA-MB-435 melanoma = tested on: MDA-MB-435 melanoma
SW-620 colon = tested on: SW-620 colon
MCF7 breast = tested on: MCF7 breast
HCT-116 colon = tested on: HCT-116 colon
HCC-2998 colon = tested on: HCC-2998 colon
KM12 colon = tested on: KM12 colon
OVCAR-3 ovarian = tested on: OVCAR-3 ovarian

| SMILES | growth (SR leukemia) | growth (RPMI-8226 leukemia) | growth (OVCAR-8 ovarian) | growth (OVCAR-5 ovarian) [%] | growth (OVCAR-4 ovarian) | growth (SK-OV-3 ovarian) | growth (IGROV1 ovarian) | growth (HS 578T breast) | growth (NCI/ADR-RES ovarian) | growth (T-47D breast) | growth (BT-549 breast) | growth (MDA-MB-435 melanoma) | growth (SW-620 colon) | growth (MCF7 breast) | growth (HCT-116 colon) | growth (HCC-2998 colon) | growth (KM12 colon) | growth (OVCAR-3 ovarian) |
| --- | --- | --- | --- | --- | --- | --- | --- | --- | --- | --- | --- | --- | --- | --- | --- | --- | --- | --- |
| Cc1ccc(-n2c(-c3cc4c([nH]c5ccccc54)c(-c4cccc(O)c4)n3)n[nH]c2=S)cc1 | -21.8% (active) | -14.1% (active) | 0.787% (active) | 50.1 | 26.4% | -14.5% (active) | -3.48% (active) | 23.4% | 61.7% | 20.4% | -35.7% (active) | 1.24% (active) | 10.5% | 2.88% (active) | 3.29% (active) | -52.5% (active) | 5% (active) | – |
| NC1CCC(Nc2nc(NCc3cc(Cl)ccc3O)c3ncn(C4CCCC4)c3n2)CC1 (centres undefined) | -15.9% (active) | -25.1% (active) | 8.24% (active) | 17.3 | -6.96% (active) | 2.6% (active) | 1.62% (active) | -1.92% (active) | 26.3% | -28% (active) | -21.2% (active) | -43.9% (active) | 3.11% (active) | -58.9% (active) | -17.6% (active) | -39.5% (active) | 1.98% (active) | – |
| COc1cc(-c2nc3ccc(C)cc3[nH]2)ccc1OCc1nnc(-c2ccc(CC(C)C)cc2)o1 | -2.79% (active) | 68.9% | 97.8% | 102 | 91.2% | 94.4% | 91.4% | 84% | 96% | 77.2% | 101% | 99.6% | 106% | 79.8% | 97.1% | 115% | 97.5% | – |
| Nc1cc(O)cc(O)c1 | 91.7% | 109% | 104% | 89.6 | 94.1% | 99.3% | 100% | – | 99.7% | 89% | 105% | 106% | 107% | 98.3% | 95.8% | 98.5% | 99.7% | 108% |
| c1ccc(C2CCCCC2)c(OCCCCCN2CCNCC2)c1 | -32.9% (active) | -14.6% (active) | 83.2% | 93.8 | 68.5% | 94.9% | 56.7% | 76% | 70% | 28% | 72.4% | 47.2% | 11.3% | -34.4% (active) | -7.58% (active) | -68.8% (active) | 35.6% | – |
| CN(C)c1ccc2c(c1)OC(N)=C(C#N)C2c1ccc2c(c1)CCO2 (centres undefined) | 38.2% | 32.9% | 24.1% | 57.2 | 48.3% | 32.2% | – | 23.1% | 3% (active) | 66.8% | 16.7% | 0.989% (active) | 31.9% | 16.9% | 5.3% (active) | 36.8% | 24.2% | -3.4% (active) |
| COc1cc2c3c(cccc3c1)C(=O)N(CCN1CCCC1)C2=O | 2.44% (active) | 12.2% | 6.43% (active) | 34.1 | 21.6% | 34.1% | 23.5% | 27.1% | 13% | 25.3% | 49.4% | 14.4% | 9.75% (active) | 3.07% (active) | 6.66% (active) | 44.4% | 21.3% | – |
| Cc1ccc2c(c1)-c1cc(C)nn1-c1ccc(C#N)cc1O2 | 28% | 54.3% | 70.4% | 94.1 | 76.9% | 53.3% | 64.5% | 56.4% | 40.1% | 51.8% | 78.5% | 8.67% (active) | 41% | 42% | 27.6% | 90% | 56.9% | – |
| COc1ccccc1CNCCCN1C(=O)c2ccc3c4c(ccc(c24)C1=O)C(=O)N(CCCNCCNCCCN)C3=O | 13.6% | 60.8% | 12.4% | 65.9 | -94.8% (active) | 52.8% | 13.4% | 54.6% | 96.7% | 17.9% | 69.4% | 10.4% | 8.12% (active) | -39.1% (active) | 1.05% (active) | 14.7% | 15.4% | – |
| O=C(O)c1ccccc1C(=O)c1cccc2c(F)cccc12 | 115% | 104% | 99% | 110 | 98.4% | 109% | 113% | 126% | 104% | 94.5% | 103% | 112% | 106% | 93.5% | 103% | 105% | 111% | – |
| Cc1cc(C)c(/C=C2\C(=O)Nc3ccc(NC(=O)CCCCCCC(=O)NO)cc32)[nH]1 | 22.1% | 40.6% | 17.7% | 15.9 | 50.5% | 31.3% | 37.9% | 21.6% | 92.1% | 15.3% | 47.5% | 2.24% (active) | 5.42% (active) | 12.2% | -77.2% (active) | 40.2% | 60.2% | – |
| Cn1c([N+](=O)[O-])cnc1C=C1C(=O)c2ccccc2C1=O | 7.25% (active) | 40.6% | 7.11% (active) | 61.3 | 56.8% | 54% | 13.8% | 26.4% | 44.5% | 65.4% | 25% | 11.8% | 29% | 37.8% | 20.7% | 88.2% | 68.3% | – |
| COc1ccc(-c2csc(NC(=O)CO[N+](=O)[O-])n2)cc1 | 96.1% | 106% | 96.1% | 113 | 103% | 108% | 97.9% | 104% | 99.6% | 57% | – | 106% | 103% | 92.6% | 102% | 105% | 95.8% | – |
| COc1ccc(-c2n/c(=C\c3c(O)[nH]c4ccccc34)cc3c2=Nc2ccccc2-3)cc1 | 6.48% (active) | 24.7% | 20.1% | 89.1 | 5.98% (active) | 93.5% | 85.6% | 80.7% | 5.95% (active) | 84.8% | 78.4% | 4.87% (active) | -6.59% (active) | -22% (active) | -87.3% (active) | 17.8% | 5.41% (active) | – |
| c1ccc(CC(NCCNC(Cc2ccccc2)c2ccccc2)c2ccccc2)cc1 (centres undefined) | -33.7% (active) | -41.1% (active) | 22.5% | 55.2 | 35.6% | 84% | 36.4% | 73.4% | 38.8% | 13.9% | 56.6% | 38% | 5.83% (active) | -7.95% (active) | -25.3% (active) | 3.25% (active) | 16.3% | – |
| COc1cc(C(=O)n2nc(N)c3c(C)cc(C)nc32)cc(OC)c1OC | 13% | 59.6% | 84.4% | 118 | 92.8% | 92.3% | 86% | 83.2% | 60.8% | 98.5% | 79.7% | -12.7% (active) | 31.5% | 45.3% | 70.2% | 95.6% | – | – |
| N/C(=N\O)c1cn(C2OC(CO)C(O)C2O)c2ncnc(N)c12 (centres undefined) | -4.39% (active) | -43.6% (active) | -14.4% (active) | 24.3 | -21.6% (active) | -30.2% (active) | -13.7% (active) | -5.15% (active) | 4.77% (active) | -7.04% (active) | 14% | -73.1% (active) | -12.1% (active) | -29.9% (active) | 9.85% (active) | -23.1% (active) | -24.2% (active) | – |
| CCCCCCCOc1cccc(/C=C2/C(=O)N=C3SCCCN32)c1 | 47.9% | 40.8% | 71.6% | 91.2 | 63.1% | 88% | 79.9% | 91.4% | 56.8% | 0.89% (active) | 51.3% | 56.4% | 76.6% | 29.4% | 39.9% | 95.8% | 75.2% | – |

— PubChem BioAssay (NCI)
